Values joined by “and” are separate entries in the source; they are usually repeats but may differ in a detail not shown here. Equal values may be shown once. Records with an inconclusive call do not appear. Values without a mark were called inactive. Active and inactive are the calls of the source. Calls follow the shape of the dose curve; as a rule, active = well fitted inhibition curve with a large enough effect; inconclusive = small, poorly fitted or top-dose-only effect; inactive = flat fitted curve, though single readings scatter.
Test system: CRL-7250
Assay: Cytotoxic Profiling of Annotated Libraries Using Quantitative High-Throughput Screening (AID 1296008); also: nearly all actives have a fitted effect of over 60% in size
Conditions: Five cell lines viability, CellTiter-Glo ATP luminescence, 48-72 h; max response: active compounds read low
How it was run: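 Compounds were pin-transferred onto cells and incubated 48 or 72 hr at 37 degree Celsius, 95% humidity. CellTiter-Glo was added, plates sat 10 min at room temperature, then ATP-coupled luminescence was imaged as the viability read-out.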
% is scaled to controls: 0 for no effect and ±100 for the full control effect; potency is read from the fitted curve at half-maximal effect.

Row | SMILES | max response | outcome | Potency
1 | CC(=O)[C@@]1(O)CC[C@H]2[C@@H]3C[C@H](C)C4=CC(=O)CC[C@]4(C)[C@H]3CC[C@@]21C | -14.2% |  | 
2 | O=C(CCCl)NCc1ccccc1 | -8.2% |  | 
3 | CCN(CC)CC(=O)OCC(=O)[C@@]1(O)CC[C@H]2[C@@H]3CCC4=CC(=O)CC[C@]4(C)[C@H]3[C@@H](O)C[C@@]21C |  | inactive | 
4 | CC(=O)OCC(=O)Nc1cc(C#N)cc(NC(=O)COC(C)=O)c1Cl |  | inactive | 
5 | O=C(c1ccco1)N1CCNCC1 | -10.9% |  | 
6 | C[C@H](CN1CCCC1)C(=O)c1ccc(C(F)(F)F)cc1 | 3.63% |  | 
7 | Cc1oc(=O)oc1COC(=O)[C@@H]1N2C(=O)[C@@H](NC(=O)[C@H](N)c3ccccc3)[C@H]2SC1(C)C | -5.05% |  | 
8 | COc1cc2c(cc1OC)C(=O)CC2 |  | inactive | 
9 | Cc1[nH]cnc1-c1ccc(Cl)cc1 |  | inactive | 
10 | O=[N+]([O-])c1nccn1CO[C@@H](CO)[C@H](O)CO | -17.9% |  | 
11 | NC(=O)NC1N=C([O][Al])NC1=O (configuration not stated) |  | inactive | 
12 | Cc1nc2n(c(=O)c1CCN1CCC(C(=O)c3ccc(F)cc3)CC1)CCS2 |  |  | 9.44 µM (active)
13 | CN(C)CCOC(c1ccccc1)c1ccc(Br)cc1 (configuration not stated) | -20.9% |  | 
14 | Cc1ccc(C(C)OC(=O)C2(C)CCC(C(=O)O)C2(C)C)cc1 (configuration not stated) | 3.77% |  | 
15 | O=C(O)Cc1ccc(OCCNC[C@H](O)c2ccccc2)cc1 |  | inactive | 
16 | CCCCCC1Nc2cc(C(F)(F)F)c(S(N)(=O)=O)cc2S(=O)(=O)N1 (configuration not stated) | -8.64% |  | 
17 | CN1CC[C@H](c2c(O)cc(O)c3c(=O)cc(-c4ccccc4Cl)oc23)[C@H](O)C1 |  |  | 0.266 µM (active)
18 | CN(C)CCCOC1(Cc2ccccc2)CCCCCC1 |  | inactive | 
19 | Cc1cnc(NS(=O)(=O)c2ccc(N)cc2)nc1 |  | inactive | 

Row | SMILES | max response | outcome | Potency
20 | CC1CCCCN1CCCOC(=O)c1ccc(OC2CCCCC2)cc1 (configuration not stated) | -16.2% |  | 
21 | Cc1cccc(OCC(O)CNC(C)(C)C)c1C (configuration not stated) | -7.39% |  | 
22 | C[C@H]1C[C@H](O)c2ccsc2S1(=O)=O | -0.46% |  | 
23 | O=C(O)CNC(=O)CNC(=O)CNC(=O)CSC(=O)c1ccccc1 | -5.45% |  | 
24 | N[C@@H](Cn1ccc(=O)c(O)c1)C(=O)O | -0.877% |  | 
25 | O=C(CCCCCCCCC#CI)Oc1ccccc1 | 1.88% |  | 
26 | CC(=O)[C@H]1CC[C@H]2[C@@H]3C=CC4=CC(=O)CC[C@@]4(C)[C@@H]3CC[C@]12C | -2.73% and 1.98% |  | 
27 | CC(=O)OC/C=C(C)/C=C/C=C(C)/C=C/C1=C(C)CCCC1(C)C | 0.956% |  | 
28 | Cc1ccc(C(=O)Oc2ccc(C(O)CNC(C)(C)C)cc2OC(=O)c2ccc(C)cc2)cc1 (configuration not stated) | -6.97% |  | 
29 | COc1ccccc1N1CCN(CC(O)COc2cc(OC)c(OC)c(OC)c2)CC1 (configuration not stated) |  | inactive | 
30 | CCCCCCCC(=O)[O-].CCCCCCCC(=O)[O-].[Zn+2] | -4.35% |  | 
31 | CC[N+](CC)(CC)CCOC(=O)C(C1CCCC1)C1CCCC1 |  | inactive | 
32 | C[C@@]12CCC[C@H]1[C@@H]1CC[C@H]3C[C@@H](O)CC[C@]3(C)[C@H]1CC2 | 2.58% |  | 
33 | O=C(NO)c1ccccc1 | -19.7% |  | 
34 | CCC(=O)Oc1ccc2c(c1)CC[C@@H]1[C@@H]2CC[C@@]2(C)[C@H]1C[C@@H](OC(=O)CC)[C@@H]2OC(=O)CC | -3.71% |  | 
35 | CCCCCCCCCCCC[N+](C)(C)Cc1ccccc1 |  |  | 4.22 µM (active)
36 | CC(C)NCCCC1(C(N)=O)c2ccccc2-c2ccccc21 |  | inactive | 
37 | Cc1coc2ccccc2c1=O | -0.524% |  | 
